Assay results published in PubChem BioAssay AID1159580 (chemical genetic matrix, 2015).
“And” between values parts separate entries of the source, which are not always exact repeats. Equal entries are not always repeated. Screen size: about 5,500 compounds; about 2,000 (36%) were called active. Roughly 18% stayed inconclusive and do not appear here. Cut-off read from the data, not from the text of the source: active = normalized growth mostly below about 0.91 (no sharp cut-off); inconclusive = no clear call, values can overlap the other calls; inactive = mostly above about 0.92. This is one part of the list.

Assay: chemical genetic growth profiling, strain panel (AID 1159580);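 note: tested at 20 µM; growth read once vehicle control cultures reached saturation at 30 °C; 1 = growth at the plate median or of vehicle wells; lower values mean less growth of the strain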
Settings: S. cerevisiae deletion strains, growth OD

Measured: normalized growth

CC(C[N+](C)(C)C)OC(N)=O (centres undefined)
inactive: locus YAL013W, strain DEP1, stronger effect = lower value 0.991 | locus YAL021C, strain ccr4, stronger effect = lower value 1.05 | locus YAL026C, strain drs2, stronger effect = lower value 1.03 | locus YAL030W, strain snc1, stronger effect = lower value 1.02 | locus YAL040C, strain CLN3, stronger effect = lower value 1 | locus YBL061C, strain skt5, stronger effect = lower value 1.03 | locus YBR009C, strain hhf1, stronger effect = lower value 1.01 | locus YBR021W, strain FUR4, stronger effect = lower value 1.01 | locus YBR023C, strain chs3, stronger effect = lower value 1.03 | locus YBR171W, strain sec66, stronger effect = lower value 1.05 | locus YBR229C, strain ROT2, stronger effect = lower value 0.994 | locus YBR231C, strain swc5, stronger effect = lower value 1.01 | locus YBR279W, strain paf1, stronger effect = lower value 1.03 | locus YCL011C, strain gbp2, stronger effect = lower value 1.01 | locus YCL016C, strain dcc1, stronger effect = lower value 1.03 | locus YCL029C, strain bik1, stronger effect = lower value 0.988 | locus YCL061C, strain MRC1 (second series), stronger effect = lower value 1 | locus YCL061C, strain MRC1, stronger effect = lower value 1.01 | locus YCL069W, strain vba3, stronger effect = lower value 1.03 | locus YCR088W, strain abp1, stronger effect = lower value 1.03 | locus YDL005C, strain med2, stronger effect = lower value 1.01 | locus YDL035C, strain GPR1, stronger effect = lower value 1.04 | locus YDL040C, strain nat1, stronger effect = lower value 1.02 | locus YDL074C, strain BRE1, stronger effect = lower value 0.947 | locus YDL101C, strain DUN1, stronger effect = lower value 0.976 | locus YDL185W, strain tfp1, stronger effect = lower value 0.981 | locus YDL192W, strain arf1, stronger effect = lower value 0.983 | locus YDR001C, strain nth1, stronger effect = lower value 1.03 | locus YDR069C, strain doa4, stronger effect = lower value 1.01 | locus YDR101C, strain arx1, stronger effect = lower value 0.991 | locus YDR137W, strain rgp1, stronger effect = lower value 1.04 | locus YDR150W, strain NUM1, stronger effect = lower value 1.01 | locus YDR159W, strain sac3, stronger effect = lower value 0.982 | locus YDR162C, strain NBP2, stronger effect = lower value 1.02 | locus YDR195W, strain ref2 1 | locus YDR297W, strain sur2, stronger effect = lower value 1.02 | locus YDR318W, strain mcm21, stronger effect = lower value 0.985 | locus YDR334W, strain swr1, stronger effect = lower value 1.03 | locus YDR335W, strain msn5, stronger effect = lower value 1.03 | locus YDR363W, strain ESC2, stronger effect = lower value 0.974 | locus YDR388W, stronger effect = lower value 0.992 | locus YDR392W, strain spt3, stronger effect = lower value 0.962 | locus YDR502C, strain sam2, stronger effect = lower value 0.991 | locus YEL003W, strain gim4, stronger effect = lower value 1.01 | locus YEL037C, strain rad23, stronger effect = lower value 1.04 | locus YEL061C, strain CIN8 (second series), stronger effect = lower value 1.03 | locus YEL061C, strain CIN8, stronger effect = lower value 0.995 | locus YER002W, strain NOP16, stronger effect = lower value 1.02 | locus YER015W, strain faa2, stronger effect = lower value 1.02 | locus YER016W, strain bim1, stronger effect = lower value 1.02 | locus YER110C, stronger effect = lower value 0.972 | locus YER111C, strain swi4, stronger effect = lower value 1.04 | locus YER155C, strain BEM2 (second series), stronger effect = lower value 0.998 | locus YER155C, strain BEM2, stronger effect = lower value 0.986 | locus YER167W, strain BCK2, stronger effect = lower value 1.01 | locus YFR010W, strain ubp6, stronger effect = lower value 1.02 | locus YGL078C, strain dbp3, stronger effect = lower value 0.982 | locus YGL086W, strain mad1, stronger effect = lower value 0.984 | locus YGL167C, strain pmr1, stronger effect = lower value 1.04 | locus YGL173C, strain kem1, stronger effect = lower value 1.01 | locus YGL227W, strain vid30, stronger effect = lower value 1.02 | locus YGL240W, strain doc1, stronger effect = lower value 1.01 | locus YGL248W, strain PDE1, stronger effect = lower value 0.987 | locus YGL253W, strain hxk2, stronger effect = lower value 1.02 | locus YGR078C, strain PAC10, stronger effect = lower value 0.986 and 0.968 | locus YGR135W, strain pre9, stronger effect = lower value 0.987 | locus YGR229C, strain SMI1, stronger effect = lower value 1.03 | locus YGR252W, strain gcn5, stronger effect = lower value 1.04 | locus YHR013C, strain ard1, stronger effect = lower value 1.03 | locus YHR027C, strain rpn1, stronger effect = lower value 1.03 | locus YHR030C, strain SLT2, stronger effect = lower value 0.991 and 0.986 | locus YHR079C, strain IRE1 (second series), stronger effect = lower value 0.975 | locus YHR079C, strain IRE1, stronger effect = lower value 0.976 | locus YHR094C, strain hxt1, stronger effect = lower value 0.982 | locus YHR129C, strain ARP1, stronger effect = lower value 0.988 | locus YHR142W, strain chs7, stronger effect = lower value 1.04 | locus YHR200W, strain rpn10, stronger effect = lower value 0.987 | locus YIL066C, strain RNR3, stronger effect = lower value 1.01 | locus YIL073C, strain SPO22, stronger effect = lower value 1.04 | locus YIL125W, strain kgd1, stronger effect = lower value 0.979 | locus YIR030C, strain dcg1, stronger effect = lower value 0.976 | locus YJL092W, strain hpr5, stronger effect = lower value 1.02 | locus YJL095W, strain BCK1 (second series), stronger effect = lower value 1.05 | locus YJL095W, strain BCK1, stronger effect = lower value 0.985 and 0.982 | locus YJL115W, strain asf1, stronger effect = lower value 1.04 | locus YJL129C, strain trk1, stronger effect = lower value 1.04 | locus YJL134W, strain LCB3, stronger effect = lower value 0.989 | locus YJL154C, strain vps35, stronger effect = lower value 1.03 | locus YJL164C, strain tpk1, stronger effect = lower value 1.03 | locus YJL166W, strain qcr8, stronger effect = lower value 1.01 | locus YJL168C, strain set2, stronger effect = lower value 0.981 | locus YJL187C, strain SWE1 (second series), stronger effect = lower value 0.987 | locus YJL187C, strain SWE1, stronger effect = lower value 1.03 | locus YJR043C, strain POL32, stronger effect = lower value 1.05
